# Source: PubChem BioAssay
# A selection: hits, their analogues and other compounds. The true share with any hit is near 7.3%.
# NPC1 prom act: activates the NPC1 promoter; Potency, µM (highest dose often 9.22 µM), for inactives: top-dose activation, hits mostly activators; 320,000 compounds, 2.4% hits; Huh7 NPC1 promoter luciferase reporter, 24 h; note: % of control where 0% means no effect; nearly all actives have a fitted effect of over 60% in size
#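 Huh7 reporter cells (NPC1 promoter driving luciferase) are dosed with compound for 24 h at 37 °C, 5% CO2; luciferase detection reagent is then added and luminescence measured after 10 min at ambient temperature.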
# SMN2 splice up: SMN2 splice variant enhancement; 210,000 compounds, 2.8% hits; HEK293 SMN2-luciferase splicing reporter, luminescence, 30-36 h; AID 1458; Potency, µM (highest dose often 46.1 µM), without a hit: at the top dose activity change, positive = activation, actives largely listed as activators; note: % of control where 0% means no effect; nearly all actives have a fitted effect of over 55% in size
#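 qHTS luciferase splicing reporter: luminescence rises when SMN2 exon 7 is included in transfected HEK293 cells. Compound exposure lasted 30-36 h at 37C, with 4.5 mM final sodium butyrate as control, followed by a ONE-Glo read.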
# ELG1 genotox: genotoxicity induction in ELG1-luciferase HEK293T cells; HEK293T ELG1-luciferase reporter, luminescence, 16 h; Potency, µM (highest dose often 46 µM), inactives show top-dose activity change, positive = activation, hits mostly activators; 330,000 compounds, 1.3% hits; AID 504466; note: % of control where 0% means no effect; nearly all actives have a fitted effect of over 60% in size
#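 ELG1-luciferase HEK293T cells, 2,000/well; compound pinned in; 16 hr, 37 °C, 5% CO2; ONE-Glo, 30 min RT; luminescence on CCD imager.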
# Rab9 promoter act: activators of Rab9 promoter; 320,000 compounds, 2.8% hits; Potency, µM (doses to about 9.22 µM), inactives show at the highest dose activation, negative = inhibition, usual class: activators; Huh7 Rab9 promoter-luciferase reporter, luminescence, 24 h; AID 485297; note: % of control where 0% means no effect; nearly all actives have a fitted effect of over 60% in size
#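 Rab9 promoter-driven luciferase in stably transfected Huh7 cells; 1500 cells/well rested 2 h, exposed to compound in DMSO for 24 h at 37 °C, 5% CO2. Luminescence read 10 min after adding luciferase reagent at ambient temperature.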
# uPA generation: cell surface uPA generation inhibition | cell surface uPA generation assay, qHTS | 330,000 compounds, 0.31% hits | Potency, µM (highest dose often 38.3 µM), for the others: top-dose activity change, negative = inhibition, hits mostly inhibitors; active = well fitted inhibition curve with a large enough effect; inconclusive = small, poorly fitted or top-dose-only effect; inactive = no such curve, though single readings can be large or run the other way; tested in mouse RAW 264.7 cells; note: % is set by controls: 0 for no effect and ±100 for the full control effect; nearly all actives have a fitted effect of over 55% in size
# FLuc counter: firefly luciferase modulation, counter-screen for miR-21 project; P08659; purified FLuc, Km substrates, luminescence inhibition; Potency, µM (highest dose often 57.5 µM), inactives show at the top dose activity change, negative = inhibition, hits mostly inhibitors; 360,000 compounds, 6.9% hits; AID 588342;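 note: plate controls were vehicle for no effect and reference inhibitor for full effect; nearly all actives have a fitted effect of over 55% in size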
# Target sequence (P08659 whole entry, looked up): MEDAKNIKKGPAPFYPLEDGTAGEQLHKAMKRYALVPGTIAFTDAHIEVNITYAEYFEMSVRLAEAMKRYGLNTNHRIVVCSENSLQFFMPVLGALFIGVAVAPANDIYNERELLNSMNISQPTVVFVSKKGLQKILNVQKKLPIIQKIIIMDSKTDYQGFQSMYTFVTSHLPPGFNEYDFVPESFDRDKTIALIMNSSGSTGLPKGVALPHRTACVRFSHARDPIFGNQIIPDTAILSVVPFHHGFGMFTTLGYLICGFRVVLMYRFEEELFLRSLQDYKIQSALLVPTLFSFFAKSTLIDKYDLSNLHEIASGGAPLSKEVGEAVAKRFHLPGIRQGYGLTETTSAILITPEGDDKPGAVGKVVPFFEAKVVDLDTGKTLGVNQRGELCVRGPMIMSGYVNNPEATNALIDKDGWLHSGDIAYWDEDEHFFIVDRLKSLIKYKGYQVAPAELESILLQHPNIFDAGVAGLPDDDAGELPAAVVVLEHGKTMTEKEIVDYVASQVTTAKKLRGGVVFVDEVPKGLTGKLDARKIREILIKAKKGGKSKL
#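 Purified P. pyralis luciferase, 10 nM final, with Km-level 10 uM D-luciferin and 10 uM ATP in 50 mM Tris acetate pH 7.5, 10 mM Mg acetate, 0.01% Tween-20, 0.05% BSA; 6-point qHTS titration about 60 µM downward; luminescence read.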
# Active calls of the source: *; ? = inconclusive; · = no result given; [ ] = another dose, or the depositor's remark. Unless noted, calls come from the whole dose curve; as a rule, active = well fitted curve in the direction sought with a large enough effect; inconclusive = small, poorly fitted or top-dose-only effect, or another doubt; inactive = no such curve, though single readings can be large; an effect the other way counts as inactive or inconclusive. Potency is the fitted concentration of half-maximal effect.
SMILES,NPC1 prom act,SMN2 splice up,ELG1 genotox,Rab9 promoter act,uPA generation,FLuc counter
CSc1nnc(CCNS(=O)(=O)c2ccc(Br)cc2)n1C,-6%,·,4%,-1%,-16%,1%
CCc1ccc(NC(=O)COc2ccc(F)cc2C(=O)c2cnn(-c3ccccc3)c2)cc1,13%,·,14%,?,-5%,11µM*
Nc1ccc(Nc2nc(-c3ccncc3)cs2)cc1,?,-3%,?,?,-18%,4.8µM*
CCOc1ccc(OCC)c(NC(=O)CC(C)n2nc(C)cc2C)c1 (configuration not stated),·,·,·,·,·,-2%
N/C(=N\OC(=O)COc1ccc2ccccc2c1Br)c1ccncc1,11%,1%,?,2%,·,21µM*
O=C(O)[C@H](C1NCCS1)N1Cc2ccccc2C1 (some centres not stated),·,-7%[9.22 µM],·,·,·,·
O=c1/c(=C\c2cccn2-c2ccccc2)sc2nc3ccccc3n12,?,·,4.6µM*,2.5µM*,-4%,?
O=C(CSc1ncccc1-c1nc2ccccc2[nH]1)NC1CC1,0%,17%,3%,-11%,·,?
CCOc1ccc(CC(=O)N2N=C(C)CC2(O)C(F)(F)F)cc1 (configuration not stated),-1%,-11%,0%,-4%,6%,-1%
CN(C)S(=O)(=O)c1cccc(NC(=O)COC(=O)c2cc3ccccc3oc2=O)c1,3.5µM*,·,9.2µM*,3.2µM*,0%,13µM*
CCn1c(C)nc2cc(C(=O)NNC(=O)Nc3ccc(Cl)cc3)ccc21,?,3%,-3%,1.4µM*,1%,-3%
CCn1c(/C=C/c2cc[n+](C)cc2)nc2ccccc21,8%,·,-4%,5%,-1%,2%
CCc1cccc(NC(=O)Cn2c(=O)c(C(F)(F)F)nc3ccccc32)c1,·,·,·,·,·,-1%
C/C(=N\NC(=O)c1cc2ccccc2cc1O)c1ccccn1,2µM*,·,?,-24%,1%,4.8µM*
Cc1ccc(Cl)cc1-n1ncc2c(N3CCC(C)CC3)ncnc21,·,·,·,·,·,-8%
COC(=O)c1cc2c(s1)-c1ccc(OC)cc1CC2,15%,·,?,?,6%,9.5µM*
Cc1cccc(NS(=O)(=O)c2ccc3oc(=O)c4ncn(C)c4c3c2)c1C,·,·,·,·,·,-4%
Nc1nc(NC(=O)c2cccnc2)nn1-c1ccccc1,9%,-12%,2%,-2%,1%,3%
CC(=O)[C@H]1CC[C@@H]2[C@]1(C)CC=C1[C@@]23C=C[C@]2(C[C@H](O)CC[C@@]12C)[C@H](C(=O)O)[C@@H]3C(=O)O,·,-4%[9.22 µM],·,·,·,·
O=C(COC(=O)C1C2CC3OC(=O)C1C3C2)Nc1ccc(Br)cc1 (configuration not stated),-6%,·,-4%,3%,-1%,-18%
Cc1ccc(-c2nnc(-c3cccs3)o2)cc1,3.5µM*,13µM*,5.2µM*,1.6µM*,-5%,6.7µM*
Cc1cccc2c(=O)cc(CSc3ccccc3NC(=O)C(C)(C)C)[nH]c12,·,·,·,·,·,-7%
Cc1cc(C)nc(NS(=O)(=O)c2ccc(NC(=O)c3snnc3C)cc2)n1,-4%,·,4%,-4%,1%,-3%
CCOC(=O)c1ccc(NC(=O)c2c(NCc3ccc(OC)c(OC)c3OC)sc3c2CCC(C)C3)cc1 (configuration not stated),·,·,·,·,·,-8%
N#C/C(=C\c1ccc(N2CCCC2)c([N+](=O)[O-])c1)c1nc2ccccc2[nH]1,?,-11%,12%,?,2%,5.4µM*
SMILES,NPC1 prom act,SMN2 splice up,ELG1 genotox,Rab9 promoter act,uPA generation,FLuc counter
COc1cc(OC)cc(C(=O)N2CCC(c3ccncc3)CC2)c1,·,·,·,·,·,0%
CC1CCc2c(sc(NC(=O)Cn3nc(C(=O)O)c4ccccc4c3=O)c2C#N)C1 (configuration not stated),12%,·,5%,-5%,1%,12µM*
COc1ccc(C)cc1-n1nc2ccccc2n1,-5%,1%,2%,-1%,9%,-5%
O=C1C(C=Nc2ccc(F)cc2)=C(O)c2ccccc21,0.35µM*,·,?,0.79µM*,-4%,0.27µM*
Cc1cc(C(=O)CNCc2ccco2)c(C)n1-c1ccc(F)cc1,1.6µM*,-5%,?,2µM*,-8%,3.4µM*
CCCCN(C)C(=O)c1cc2cc3ccc(OC)cc3nc2o1,4µM*,·,?,3.5µM*,-18%,3.8µM*
COc1ccccc1C(=O)N/C(N)=N/c1nc2ccccc2o1,?,20%,16%,?,5%,?
CCC(=O)N1CCc2cc(Br)cc(S(=O)(=O)N3CCN(c4ccccc4OC)CC3)c21,·,2%,·,·,·,-3%
COc1ccccc1N(C)S(=O)(=O)c1ccc(Cl)c(C(=O)NNC(=O)c2ccccc2O)c1,11%,·,-7%,-2%,-11%,17µM*
O=C1CCC(C(=O)Nc2ccc(Cl)cc2)N1 (configuration not stated),-3%,·,2%,9%,1%,7%
COc1cc2c(cc1OC)C(C)N(C(C)=O)CC2 (configuration not stated),-1%,0.63µM*,?,-1%,-24%,3%
Oc1ccc(-c2csc(-c3c[nH]c4ccccc34)n2)c(O)c1,3.5µM*,?,?,?,-6%,11µM*
Cc1cc(/C=C2\SC(=S)N(C)C2=O)c(C)n1-c1cccc(O)c1,?,·,?,15%,-3%,1.1µM*
Cc1nn2cc(-c3ccccc3)nc2s1,0.35µM*,10µM*,?,1µM*,?,4.3µM*
CCCCSCCCNC(=O)c1cn(CC)c2ccc(S(=O)(=O)N3CCCCCC3)cc2c1=O,·,-6%,·,·,·,-10%
N#C/C(=C\c1ccccc1O)C(=O)Nc1cccnc1,2.8µM*,·,?,1.6µM*,1%,3µM*
CCC12CN3CC(C)(CN(C1)C3c1c[nH]c3ccccc13)C2=O (configuration not stated),·,-1%,·,·,·,-2%
Cc1ccc(NC(=O)C2CCCN(c3ncnc4onc(C)c34)C2)c(Cl)c1 (configuration not stated),·,·,·,·,·,5%
O=C1/C(=C/N(C(=O)c2ccco2)c2ccc(Cl)cc2)Sc2ccccc21,?,14µM*,?,?,0%,0.13µM*
CCc1ccc(N2C(=O)N(CC(=O)C(C)(C)C)c3ccccc3S2(=O)=O)cc1,·,·,·,·,·,0%
COc1ccc(C(=O)Nc2cc(C)on2)cc1,2µM*,13µM*,?,1.8µM*,-16%,6.7µM*
CCOC(=O)C/C(=N\Nc1ncnc2ccccc12)c1ccccc1,17%,·,5%,?,0%,?
COc1ccc(C)cc1NC(=O)c1nn(-c2ccccc2)cc1OC,-13%,·,-17%,-5%,·,?
O=C(Nc1ccc2c(c1)CCC2)c1ncoc1-c1ccccc1F,15%,·,12%,3%,-4%,8.5µM*
CC1CCc2c(sc(NC(=O)CSc3ncn[nH]3)c2C#N)C1 (configuration not stated),-43%,·,-8%,-33%,?,11µM*
